Assay outcomes from PubChem.
DT40 TDP1 CPT – DT40-hTDP1 cell growth loss with CPT. AID 686979. 420,000 compounds, 12% hits. chicken DT40 Tdp1-/-;hTDP1 cells + 20 nM CPT, ATP luminescence, 48 h. Potency, µM (series often up to 46.2 µM), for inactives: at the top dose activity change, negative = growth inhibition, actives largely listed as inhibitors; also: nearly all actives have a fitted effect of over 55% in size
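Chicken DT40 Tdp1-/- cells stably complemented with human TDP1 were seeded at 400 cells/well in medium containing 20 nM camptothecin, exposed to pin-transferred compounds, and grown at 37 °C for at least 48 hr. Viability was read as ATP luminescence.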
TDP1 inh – inhibitors of human tyrosyl-DNA phosphodiesterase TDP1. Q9NUW8. recombinant TDP1, AlphaScreen DNA substrate cleavage. Potency, µM (doses to about 130 µM), for the others: top-dose activity change, negative = inhibition, actives largely listed as inhibitors. AID 485290. 350,000 compounds, 0.28% hits; also: nearly all actives have a fitted effect of over 40% in size
Target sequence (Q9NUW8 whole entry, looked up): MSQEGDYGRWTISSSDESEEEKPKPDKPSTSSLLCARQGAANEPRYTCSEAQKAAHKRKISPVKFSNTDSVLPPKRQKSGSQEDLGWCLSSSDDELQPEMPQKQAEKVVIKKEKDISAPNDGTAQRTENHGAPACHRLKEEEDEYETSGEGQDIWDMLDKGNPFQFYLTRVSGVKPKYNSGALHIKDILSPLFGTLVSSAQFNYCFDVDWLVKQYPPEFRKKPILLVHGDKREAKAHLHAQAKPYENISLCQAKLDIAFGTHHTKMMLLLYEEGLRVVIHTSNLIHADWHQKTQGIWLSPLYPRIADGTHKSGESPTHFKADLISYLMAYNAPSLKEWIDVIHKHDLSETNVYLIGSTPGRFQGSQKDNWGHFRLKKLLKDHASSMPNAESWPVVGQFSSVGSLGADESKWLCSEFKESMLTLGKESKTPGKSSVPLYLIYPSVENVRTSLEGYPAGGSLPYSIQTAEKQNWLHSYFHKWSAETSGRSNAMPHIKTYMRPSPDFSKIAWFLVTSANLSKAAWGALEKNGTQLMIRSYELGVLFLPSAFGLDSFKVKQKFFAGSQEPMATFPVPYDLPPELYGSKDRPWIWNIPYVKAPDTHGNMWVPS
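Tdp1 1 nM final; 15 min RT w/ cpd; substrate 15 nM, 5 min; beads 10 ug/ml, 10 min; AlphaScreen read. Neg ctrl: no enzyme.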
RORg inh – inhibitors of mouse ROR gamma transcriptional activity; Drosophila S2 Gal4-RORgamma UAS-luciferase reporter, 20 h; Potency, µM (top dose mostly 53.6 µM), inactives show at the top dose activity change, negative = inhibition, hits mostly inhibitors; 310,000 compounds, 5.4% hits; AID 2551; also: nearly all actives have a fitted effect of over 60% in size
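A Gal4/UAS one-hybrid system in insect cells: metallothionein-promoter Gal4–ROR gamma fusion plus Photinus luciferase reporter. Copper sulfate 700 uM final, 20 hr ambient incubation, luminescent detection after 10 min with reagent.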
Gal4-VP16 FLuc – inhibits Gal4-VP16 luciferase reporter, ROR gamma counter-screen; Drosophila S2 Gal4-VP16 UAS-luciferase, luminescence, 20 h; Potency, µM (highest dose often 53.6 µM), inactives show at the top dose activity, negative = inhibition, hits mostly inhibitors; 310,000 compounds, 3.5% hits;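 also: Gal4-VP16 expression switched on by copper sulfate through the metallothionein promoter; nearly all actives have a fitted effect of over 50% in size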
DT40 TDP1 no CPT – qHTS for Inhibitors of human tyrosyl-DNA phosphodiesterase 1 (TDP1): qHTS in cells in absence of CPT | DT40 Tdp1-/- hTDP1 cells, no CPT, ATP luminescence, 48 h | Potency, µM (highest dose often 46.2 µM), inactives show at the top dose activity change, negative = growth inhibition, actives largely listed as inhibitors | 420,000 compounds, 15% hits; also: nearly all actives have a fitted effect of over 55% in size
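Chicken DT40 Tdp1-/- cells complemented with human TDP1, screened without camptothecin (DMSO vehicle only), 400 cells/well. Compounds pin-transferred, cells incubated at 37 °C for at least 48 hr. Growth read as ATP-dependent luminescence (CellTiter-Glo, 30 min at RT).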
Starred values were filed as active, the others as inactive; ? = inconclusive; . = not tested or not shown; [ ] = another dose, or the depositor's remark. An excerpt weighted towards active compounds, which were near 19% of everything screened. Calls follow the shape of the dose curve; as a rule, active = well fitted curve in the direction sought with a large enough effect; inconclusive = small, poorly fitted or top-dose-only effect, or another doubt; inactive = no such curve, though single readings can be large; an effect the other way counts as inactive or inconclusive. % is scaled to controls: 0 for no effect and ±100 for the full control effect; potency is read from the fitted curve at half-maximal effect.

SMILES	DT40 TDP1 CPT	TDP1 inh	RORg inh	Gal4-VP16 FLuc	DT40 TDP1 no CPT
Cc1ccc(C)c(-c2cc(C(=O)Nc3nccs3)c3ccccc3n2)c1	?	4%	13µM*	?	?
Cc1ccsc1CN(C)C(=O)C(NC(=O)c1cccc(S(=O)(=O)N2CCOCC2)c1)C(C)C (stereo not given)	12µM*	1%	.	.	?
N#Cc1cccc(NC(=O)CNC(=O)Cc2ccccc2)c1	11%	.	-13%	8%	-4%
CN(Cc1ccccc1)C(=O)c1ccc2c(c1)N(Cc1ccc(Cl)cc1)C(=O)c1ccccc1S2=O (stereo not given)	16µM*	5%	.	.	16µM*
Cc1ccc(-n2c(SCc3nc(-c4ccc(Cl)cc4)no3)nnc2-c2ccncc2)cc1	15µM*	5%	.	.	16µM*
Cc1ccc(CSC2=Nc3sccc3C3=NC(=O)CN23)cc1	?	4%	35%	-4%	-5%
Cc1c(Cc2ccccc2)sc(N)c1C(N)=O	.	3%	17%[0.365 µM]	.	.
Cc1nc2c(C(=O)NCCc3ccc(Cl)cc3)cnn2c(C)c1Cc1ccc(F)cc1	16µM*	8%	.	.	?
O=C(c1cccc(OC2CCN(C3CCCC3)CC2)c1)N1CCCCCCC1	-6%	-1%	-4%	-2%	?
CCCCNc1nc(C)nc2c1nc(-c1ccccc1)n2CCN1CCCCC1	.	5%	14µM*	-17%	.
Cc1ccc(NC(=O)COC(=O)CCC(=O)c2ccc(Cl)cc2)cc1S(=O)(=O)N(C)C	15%	-3%	9%	-3%	4%
CN(C)CCCNc1nc2cc(-c3cccc(C(F)(F)F)c3)sc2c(=O)n1C	18µM*	.	.	.	?
Nc1cc2nc3ccccc3oc-2cc1=O	2.1µM*	-8%	-8%	-13%	1.8µM*
COC(=O)c1c(-c2ccc(OC)cc2)sc2ccccc12	.	20µM*	.	.	.
COC(=O)c1c(-c2ccc(OC)cc2)oc2ccc(-c3ccc(OC)nc3)cc12	-29%	.	-11%	1%	-6%
Cc1ccc(S(=O)(=O)N2CCC(C(=O)Nc3ccccc3N3CCCC3)CC2)cc1	-20%	.	.	.	-3%
O=C(Nc1ccc2nc(-c3cccs3)[nH]c2c1)c1cccs1	?	0%	-2%	-7%	23µM*
O=C(Nc1ccc(Cl)cc1)N1CCN(c2ccc3nnc(-c4ccc(F)cc4)n3n2)CC1	?	5%	32%	-6%[0.365 µM]	21µM*
c1csc(-c2nnc3ccccn23)c1	-9%	0%	-15%	1%	-2%
COC(=O)c1c(-c2ccc(OC)cc2)sc2cc(OC)c(OC)cc12	?	-14%	.	.	?
CCOC(=O)C1=C(Nc2ccc(OC)cc2)C(N)=NC1=N	3.7µM*	.	.	.	1.3µM*
Cc1c(C(=O)NC2CCCCCC2)sc2ncnc(NCC3CCCO3)c12 (stereo not given)	-4%[9.04 µM]	.	.	.	?
O=C(c1ccccc1)N(Cc1ccco1)Cc1cccs1	?	5%	.	.	13µM*
CC(C)(C)n1ncc2c(=O)n(CC(=O)c3ccc(Cl)cc3)cnc21	23µM*	0%	12%	4%	23µM*
CCN(Cc1ccccc1)S(=O)(=O)c1ccc(C(=O)N(CCCN(C)C)c2nc3cc(OC)ccc3s2)cc1	?	-1%[0.505 µM]	.	.	23µM*
SMILES	DT40 TDP1 CPT	TDP1 inh	RORg inh	Gal4-VP16 FLuc	DT40 TDP1 no CPT
CCOc1cc(C)c(Cl)cc1S(=O)(=O)n1cnc2ccccc21	-28%	-1%	5%	3%	?
CC(=O)Nc1ccc(Nc2nc(C)c([N+](=O)[O-])c(Nc3ccccc3)n2)cc1	23µM*	6%	?	13µM*	18µM*
CC(=O)Nc1ccc(NC(=O)CSc2nnc(NC(=O)c3ccc(Br)o3)s2)cc1	-18%	-2%	3.2µM*	11µM*	-22%
O=C(c1cc(-c2ccccc2)n[nH]1)N1CCN(S(=O)(=O)c2ccccc2)CC1	?	.	41%	3%	?
O=C1[C@@H]2Cc3c([nH]c4ccccc34)C(c3ccc(Cl)cc3)N2C(=O)CN1CCO (stereo not given in full)	?	.	?	4%	-20%
C=CCOc1c(CNc2ccc(C(=O)O)cc2)cccc1OC	-10%	3%	-6%	?	-15%
Cc1cc(Cl)ccc1OCc1nnc(-c2ccccc2C)o1	-18%	-4%	.	.	-20%
CC1CCCN(c2ncnc3c2cnn3-c2ccccc2)C1 (stereo not given)	-29%	.	?	5µM*	-26%
COc1ccc(C2N(C(=O)c3ccccc3)CCN2C(=O)c2ccccc2)cc1	-4%	2%	-5%	-1%	-11%
C[C@@H]1CCCCO[C@@H](CN(C)C(=O)c2ccncc2)[C@@H](C)CN([C@H](C)CO)C(=O)c2cc(NC(=O)Cc3ccccc3)ccc2O1	-3%	.	.	.	-7%
O=C(Nc1ccc(Br)cc1)c1ccc2c(c1)OCO2	-9%	1%	?	-12%	13%
CCOC(=O)c1sc2nccc(N(C)C)c2c1N=CNOCc1c(F)cccc1Cl	?	.	-5%	0%	23µM*
Cc1cccc(-n2c(SCC(=O)Nc3ncc(Cl)cc3Cl)nc3ccccc32)c1	?	2%	-13%	-18%	?
COC(=O)[C@@]12C[C@@H](CC(=O)N3CCOCC3)C(=O)N(Cc3cccc4ccccc34)C1=CCC(C)(C)C2	16µM*	.	.	.	?
c1ccc2[nH]c(CSc3nccs3)nc2c1	-15%	5%	12%	-7%	-28%
COc1ccc2cc3cc(C(=O)NCCCN4CCc5ccccc5C4)sc3nc2c1	?	8%	14%	3%	?
Cc1c(C(=O)Nc2ccc(Cl)cn2)oc2ccccc12	-27%	2%	?	?	?
Cc1c(C(=O)Nc2ccc(-n3c(C)nc4ccccc4c3=O)cc2)cccc1[N+](=O)[O-]	13µM*	0%	.	.	7.3µM*
Fc1ccccc1CSc1ncnc2c1ncn2C1CCCCO1 (stereo not given)	-16%	.	.	.	?
CCC(=O)N1CCc2cc(Br)cc(S(=O)(=O)N3CCCC(C(=O)NCc4ccc(C)cc4)C3)c21 (stereo not given)	16µM*	5%	.	.	16µM*
CN(C)Cc1ccccc1-c1nc(NCc2cccs2)c2ccccc2n1	21µM*	.	-33%	-11%	21µM*
COc1ccc(NC(=O)CN(C)C(=O)c2oc3ccccc3c2C)cc1	-3%	6%	21%	-3%	-10%
